According to PubChem BioAssay (NCI):
About 83,000 compounds went through this panel and 20% of them were active in at least one assay; those are over-represented in the sample as a whole.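 Single-concentration screen, 48 h exposure, 96-well plates. Endpoint: percent growth. Below 10 = active.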 Calls of active or inactive are those of the source.

Columns and labels:
Assay in all cases: NCI-60 one-dose screen, 48 h (100 = growth as untreated, 0 = no growth, -100 = all killed)
Settings in all cases: 10 µM unless noted
[1] = tested on: NCI-H23 lung
[2] = tested on: NCI-H226 lung
[3] = tested on: NCI-H322M lung
[4] = tested on: HOP-62 NSCLC
[5] = tested on: NCI-H460 lung
[6] = tested on: HOP-92 NSCLC
[7] = tested on: NCI-H522 lung
[8] = tested on: A549/ATCC NSCLC
[9] = tested on: 786-0 renal
[10] = tested on: COLO 205 colon
[11] = tested on: DU-145 prostate
[12] = tested on: K-562 leukemia
[13] = tested on: MALME-3M melanoma
[14] = tested on: MDA-MB-231 breast
[15] = tested on: RXF 393 renal
[16] = tested on: SF-268 CNS
[17] = tested on: SF-295 CNS
[18] = tested on: SF-539 CNS
[19] = tested on: UACC-257 melanoma
[20] = tested on: M14 melanoma

Measured: growth

Cn1cc(-c2csc(-c3cn(CCN)c4ccc(Br)cc34)n2)c2cccnc21
inactive: [1] 78.4% | [2] 85.1% | [3] 75.3% | [4] 67.2% | [5] 16.4% | [6] 45.9% | [7] 90.6% | [8] 37.5% | [9] 73.1% | [11] 58.5% | [12] 18.1% | [13] 97.5% | [14] 62.4% | [15] 75.6% | [16] 78.4% | [17] 100% | [18] 82.5% | [19] 92.8% | [20] 86.1%
active: [10] -5.13%

N#C/C(=C\c1ccc(-c2ccc(F)cc2)o1)c1nc(-c2ccco2)cs1
inactive: [1] 93.6% | [2] 84% | [3] 93% | [4] 96.7% | [5] 91.2% | [6] 93.9% | [7] 98.1% | [8] 103% | [9] 109% | [10] 108% | [11] 104% | [12] 95.9% | [13] 98.1% | [14] 88.7% | [15] 116% | [16] 106% | [17] 102% | [18] 98.7% | [19] 106% | [20] 102%

C=C1C(=O)O[C@H]2[C@H]1CC/C(COC(=O)N[C@H](Cc1c[nH]c3ccccc13)C(=O)OC)=C\CC[C@@]1(C)O[C@@H]21
inactive: [1] 68.8% | [2] 85.6% | [3] 86.3% | [4] 64.6% | [5] 64% | [8] 82.4% | [11] 40.9% | [14] 26.8% | [16] 72.6% | [17] 91.9% | [18] 11.6% | [19] 63.7% | [20] 44.1%
active: [6] 3.25% | [7] -71.4% | [9] -56.3% | [10] -36.2% | [12] 7.14% | [13] 4.76% | [15] -25.5%

Cc1cc(N2CCN(C)CC2)nc(N(CCNc2ccnc3cc(Cl)ccc23)Cc2ccco2)n1
inactive: [1] 57.5% | [2] 92.9% | [3] 51% | [4] 26.8% | [5] 24.3% | [6] 49.2% | [7] 53.7% | [8] 41.4% | [9] 32.6% | [11] 56.8% | [15] 40.4% | [16] 52.8%
active: [10] -5.82% | [12] 1.61% | [13] -57.7% | [14] 9.87% | [17] -15.3% | [18] -68.3% | [19] 5.22% | [20] -87.5%

CN1CCN(c2ccc3nc(-c4[nH]ncc4Nc4ncnc5[nH]ccc45)[nH]c3c2)CC1
active: [1] -1.38% | [2] -10.2% | [3] 1.88% | [4] -0.445% | [7] -4.39% | [9] 2.96% | [10] -59.8% | [11] 7.18% | [12] 7.3% | [13] -16.6% | [14] -13% | [15] -71.7% | [16] -9.53% | [17] -1.58% | [18] -43.6% | [20] 3.42%
inactive: [5] 21% | [6] 26.9% | [8] 24% | [19] 11.7%

C[C@@H](Oc1ccc(C(=O)NS(=O)(=O)C(C)(C)C)cc1C(F)(F)F)c1ccc(Oc2ccccc2)cn1
inactive: [1] 61.2% | [2] 72.7% | [3] 54.3% | [4] 52.2% | [5] 45.7% | [6] 63.7% | [7] 24.5% | [8] 74.8% | [9] 37.5% | [10] 48.7% | [11] 79.6% | [12] 19.9% | [13] 44.4% | [14] 68.9% | [16] 54.3% | [17] 22.2% | [18] 29.8% | [19] 51.5% | [20] 22.8%
active: [15] -12.5%

O=S(=O)(NCCNc1cc(-c2cn(-c3ccccc3)nc2-c2cccc(O)c2)ccn1)c1ccccc1
active: [12] 9.58%
inactive: [1] 57.4% | [2] 67.1% | [3] 82% | [4] 77.7% | [5] 49.1% | [6] 49.4% | [7] 42.3% | [8] 45.5% | [9] 55.3% | [10] 18.3% | [11] 76.2% | [13] 76.4% | [14] 28% | [15] 66.3% | [16] 69.7% | [17] 43.2% | [18] 70% | [20] 53.9%

C[C@@H](C(=O)O)c1ccc2c3cc(Cl)ccc3n(Cc3cc(=O)oc4ccc(Cl)cc34)c2c1
inactive: [1] 95.6% | [2] 103% | [3] 86.3% | [4] 103% | [5] 111% | [6] 108% | [7] 90.7% | [8] 102% | [9] 95.9% | [10] 113% | [11] 103% | [12] 98.2% | [13] 89.5% | [14] 106% | [15] 116% | [16] 93.4% | [17] 103% | [18] 102% | [19] 104% | [20] 100%

NC(N)=N/N=C/c1ccc(-c2ccc(-c3ccc(Cl)cn3)s2)cc1
inactive: [1] 101% | [2] 88.6% | [3] 96.7% | [4] 93.8% | [5] 88.1% | [6] 58.3% | [7] 97.6% | [8] 71.4% | [9] 63.8% | [10] 28.7% | [11] 94.4% | [13] 101% | [14] 76.8% | [15] 59.2% | [16] 88.2% | [17] 102% | [18] 85.9% | [19] 109% | [20] 94.7%
active: [12] 1.08%

O=c1[nH]c2c3ccncc3cc(-c3cccc(Cl)c3)c2c2cnccc12
active: [4] 0.205% | [5] 5.33% | [6] 5.61% | [15] -16.5% | [18] 2.59%
inactive: [1] 50.8% | [2] 29.6% | [3] 56.2% | [7] 53.7% | [8] 27.4% | [9] 17.4% | [10] 25.4% | [11] 39.5% | [12] 75% | [13] 69.1% | [14] 35.1% | [16] 53.9% | [17] 31.4% | [19] 49.5% | [20] 55.2%

CC(=O)NC1=C(C#N)C(c2ccccc2Cl)c2c(ccc3ccccc23)O1 (centres undefined)
inactive: [1] 76.2% | [2] 83.5% | [3] 86.8% | [4] 59.2% | [5] 39.1% | [6] 72.5% | [7] 39.2% | [8] 67.1% | [9] 82.7% | [10] 79.5% | [11] 89.1% | [12] 19.4% | [13] 48.4% | [14] 66.6% | [15] 77.2% | [16] 68.5% | [17] 25.7% | [18] 58.4% | [19] 76.7% | [20] 31.1%

COc1ccc(C2(Cl)c3ccccc3N(c3ccccc3)c3ccccc32)cc1
active: [1] -14.8% | [2] -27.8% | [3] 9.96% | [4] 8.43% | [5] -55.2% | [6] -14.7% | [7] -3.22% | [8] 9.18% | [9] -48.8% | [10] -42.8% | [12] 8.99% | [13] -57% | [14] -23.8% | [15] -28.4% | [17] -36.6% | [18] -20.3% | [19] -41.5% | [20] -55.1%
inactive: [11] 16.8% | [16] 15.4%

CCCCCCCCNc1cccc2c1C(=O)c1ccccc1C2=O
inactive: [1] 102% | [2] 96.5% | [3] 101% | [4] 115% | [5] 101% | [6] 109% | [7] 81.3% | [8] 91.7% | [9] 104% | [10] 116% | [11] 112% | [12] 97.2% | [13] 108% | [14] 96.1% | [15] 100% | [16] 94.9% | [17] 112% | [18] 121% | [19] 98.2% | [20] 107%

Cc1cc(C)n(Cc2cc(C(C)(C)C)cc(C(C)(C)C)c2)c(=O)c1C#N
inactive: [1] 101% | [2] 93.3% | [3] 92.5% | [4] 96.3% | [5] 93.9% | [6] 86% | [7] 83.9% | [8] 98% | [9] 93.5% | [10] 110% | [11] 103% | [12] 88.1% | [13] 82.4% | [14] 82.5% | [15] 101% | [16] 94.8% | [17] 85.9% | [18] 90.8% | [19] 102% | [20] 89.8%

NNC(=O)c1nc2ccccc2[nH]1
inactive: [1] 93.3% | [2] 116% | [3] 107% | [4] 97.4% | [5] 108% | [6] 98.5% | [7] 96.8% | [8] 61.3% | [9] 102% | [10] 103% | [11] 112% | [12] 87.2% | [13] 107% | [14] 103% | [15] 124% | [16] 102% | [17] 104% | [18] 103% | [19] 65.9% | [20] 92.4%
